Most compounds without a hit are left out; they make up all but 5.9% or so of the library.
KB-V1 MDR tox: KB-V1 MDR subline cytotoxicity | KB-V1 MDR cells viability, CellTiter-Glo, 72 h | Potency, µM (doses to about 46.1 µM), most hits filed as cytotoxic | 400,000 tested, 3.4% active; also: % is scaled to controls: 0 for no effect and ±100 for the full control effect; nearly all actives have a fitted effect of over 60% in size
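KB-V1, DMEM (no phenol red) + 10% FBS; cpd pin-transferred, titration series; 72 h, 37 degrees C; CellTiter-Glo, luminescence. Data normalized, curve-fit.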
ATXN2 expr inh: reduces ATXN2 reporter expression in HEK-293 cells | HEK-293 ATXN2-luciferase reporter, luminescence, 24 h | Potency, µM (highest dose often 57 µM), for the others: at the highest dose activity change, negative = inhibition, hits mostly inhibitors | 360,000 tested, 0.72% active; also: % is scaled to controls: 0 for no effect and ±100 for the full control effect; nearly all actives have a fitted effect of over 55% in size
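qHTS (up to 57 uM final) was run with 24 h compound exposure of reporter cells at 37 °C. Each well was multiplexed: SteadyGlo luminescence measured ATXN2-luciferase expression after a fluorogenic Gly-Phe-AFC viability readout (25 uM final).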
KB-3-1 tox: KB-3-1 parental cell cytotoxicity. KB-3-1 viability, CellTiter-Glo ATP luminescence, 72 h. Potency, µM (top dose mostly 46.1 µM), hits mostly cytotoxic. 400,000 tested, 1.4% active; also: % is scaled to controls: 0 for no effect and ±100 for the full control effect; nearly all actives have a fitted effect of over 60% in size
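Parental KB-3-1 viability, qHTS format: 72 h compound exposure, 37 °C; CellTiter-Glo; media-only wells and DMSO plates as controls; concentration-effect fits on corrected data.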
TGFb SMAD3 inh: inhibitors of TGF-b signaling; HepG2 CAGA-GFP TGF-b/SMAD3 reporter, GFP fluorescence, 18 h; TGF-beta stimulated, 500 pg/mL final; Potency, µM (titrated, usually from 46.1 µM), for the others: at the highest dose activity, negative = inhibition, most hits filed as inhibitors; 410,000 tested, 1.2% active; also: % is scaled to controls: 0 for no effect and ±100 for the full control effect; nearly all actives have a fitted effect of over 65% in size
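First, reporter cells (HEPG2 CAGA-GFP) rested 2 h at 37 degrees C. Next, compounds were pinned in and TGF-beta added to 500 pg/mL final. After 18 h, GFP was imaged per cell and summed per well.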
S2 tox: reduces viability in counter-screen for ATXN expression inhibitors | Potency, µM (titrated, usually from 56.7 µM), usual class: cytotoxic | S2 cells (HEK-293 line with an ATXN2-luciferase reporter) viability, CellTiter-Fluor protease fluorescence, 24 h | 400,000 tested, 0.49% active; also: nearly all actives have a fitted effect of over 40% in size
HepG2 viability: counter-screen for TGF-b inhibitors: cytotoxicity in HepG2 cells. HepG2 CAGA-GFP viability, ATP luminescence, 18 h. Potency, µM (titrated, usually from 46.1 µM), for the others: at the top dose activity change, negative = cytotoxicity, hits mostly cytotoxic. 410,000 tested, 0.76% active. AID 588856
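CellTiter-Glo luminescence gave cytotoxicity after 18 hours at 37 degrees C. The cells were HepG2 CAGA-GFP in 1% FBS DMEM, stimulated with 500 pg/mL TGF-beta after compound addition. %Activity was normalised to no-cell wells (complete cell-killing) and DMSO (no toxicity), and curves were fitted and classified.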
Starred values were filed as active, the others as inactive; i = inactive; u = inconclusive; x = no result given; ! = a repeat was not active; [ ] = dose if it differs, or a comment. Calls follow the shape of the dose curve; as a rule, active = well fitted curve in the direction sought with a large enough effect; inconclusive = small, poorly fitted or top-dose-only effect, or another doubt; inactive = no such curve, though single readings can be large; an effect the other way counts as inactive or inconclusive. Potency is read from the fitted curve at half-maximal effect.

SMILES | KB-V1 MDR tox | ATXN2 expr inh | KB-3-1 tox | TGFb SMAD3 inh | S2 tox | HepG2 viability
Cc1cnc(C=NNC(N)=S)c2cccc(N)c12 | 7.3µM* | u | i | 10µM* | u | -30%
Cc1cccc(N2CCN(CCCNC(=O)c3nnc(Cc4c(F)cccc4Cl)o3)CC2C)c1 (stereo not given) | i | 0% | i | -6% | i | -32%
COc1cccc(-c2nc(CSCC(=O)N3CCc4ccccc43)c(C)o2)c1 | 10µM* | -7% | u | 11% | i | 1%
CC(=O)Nc1ccc(S(=O)(=O)NC2=C(N3CCN(c4ccc(F)cc4)CC3)C(=O)c3ccccc3C2=O)cc1 | u | -15% | i | 11µM* | u | -96%
COc1ccccc1C(=O)NC(CCSC)C(=O)NCC(c1ccco1)N(C)C (stereo not given) | 18µM* | -3% | i | u | i | -6%
C/C(=N\Nc1nc2ccccc2c(=O)n1O)c1ccco1 | 15µM* | -15% | 21µM* | 31% | i | -15%
CC(=O)N1CCc2cc(CNS(=O)(=O)c3ccc(C(C)(C)C)cc3)ccc21 | x | x | x | u | x | -25%
CCc1c(-c2ccccc2)nc2ccccc2c1C(=O)NCc1ccc(C)cc1 | x | x | x | -26% | x | -24%
COc1cc(NCc2ccc3nc(N)nc(N)c3c2C)cc(OC)c1OC | x | 3.5µM*! | x | x | u | x
CN1CCCN(C(=O)c2cccc(-c3ccc(C=C4C(=O)Nc5ccc(Cl)cc54)o3)c2)CC1 | x | 7.7µM* | x | x | x | x
CCC(C)NCCOCCOc1ccccc1-c1ccccc1 (stereo not given) | i | -17% | i | -10% | i | -29%
CCOC(=O)N1CCC(c2cc(=O)n3[nH]c(C)c(-c4ccc(F)cc4)c3n2)CC1 | i | 32µM* | u | -25% | i | -38%
Cc1cccc(OC(=O)c2cc(-c3ccc(Cl)cc3)on2)c1C | i | 0% | i | 3% | i | 8%
Cc1cc(C)c(S(=O)(=O)N2CCN(C(=O)c3ccccc3OCc3c(C)noc3C)CC2)c(C)c1 | 7.3µM* | -15% | i | u | i | -25%
C=CC[C@@H](CC(=O)N(CCO)Cc1ccccc1)C(=O)N[C@@H](COC(=O)[C@@H](CC=C)Cc1ccc(F)cc1)Cc1c[nH]c2ccccc12 | u | -9% | u | u | u | -18%
CCCCC(Sc1nc2cc3c(cc2c(=O)n1CCCC(=O)NCc1ccc2c(c1)OCO2)OCO3)C(=O)OCC (stereo not given) | x | x | x | -31% | x | -9%
Cc1cc(C)n2c(Nc3ccc(C(C)C)cc3)c(-c3ccsc3)nc2n1 | i | x | i | 3.5µM* | x | -21%
COCCN1Cc2cccc(C(=O)NCc3ccc4c(c3)OCO4)c2C1=O | 4.1µM* | -7% | i | -11% | i | -20%
COc1ccc(-n2nnnc2C2CCN(S(=O)(=O)c3cccc(C(F)(F)F)c3)CC2)cc1 | x | x | x | -2% | x | -12%
O=C(CCc1nc2cccnc2n1-c1ccccc1)Nc1ccc(Cl)c(Cl)c1 | i | u | i | -1% | u | -26%
COc1ccc(NS(=O)(=O)c2cc(NC(=O)c3cnc(C)cn3)ccc2N2CCCC2)cc1 | 4.6µM* | -5% | i | -1% | u | 6%
CCc1cccc(CC)c1NC(=O)CCCSc1nc2ccccc2s1 | 12µM* | -7% | u | u | i | -15%
O=C(Nc1nnc(SCc2ccc(F)cc2)s1)C1CC(=O)N(Cc2ccccc2)C1 (stereo not given) | 21µM* | -24% | i | -5% | u | 4%
CCOc1ccccc1NC(=O)C1CCCN(C(=O)NCc2ccccc2)C1 (stereo not given) | 8.2µM* | -4% | i | -10% | i | 0%
O=C(CSc1nc2ccc(Nc3nc(N4CCOCC4)nc(N4CCOCC4)n3)cc2s1)Nc1ccccc1F | 2.6µM* | u | 13µM* | 1% | u | -8%
SMILES | KB-V1 MDR tox | ATXN2 expr inh | KB-3-1 tox | TGFb SMAD3 inh | S2 tox | HepG2 viability
OC(COc1ccc(Br)cc1)CN1CCOCC1 (stereo not given) | i | 6% | i | 2% | i | 2.8µM*
COc1cc(NC(=O)c2cc(Cl)ccc2Cl)ccc1NC(=O)c1cc2ccccc2o1 | i | 32µM* | i | -21% | x | -28%
COC(=O)c1cccc(N2C(=O)C[C@](Sc3ccc(C)cc3)(C(=O)OC)[C@H]2c2ccccc2)c1 | u | u | i | x | u | x
c1ccc2c(c1)CCc1c(-c3ccncc3)n[nH]c1-2 | 15µM* | x | 13µM* | -17% | i | 6%
CCc1nc2c(OCc3ccc(Cl)cc3)cccn2c1N(C)C(=O)c1ccc(C)cc1 | u | u | i | u | u | -44%
NC(COCc1ccccc1)c1csc(Nc2nccc(C(F)(F)F)n2)n1 (stereo not given) | u | 3% | i | 12% | i | -1%
O=C(O)c1ccccc1N/N=C/C1=C(N2CCOCC2)C(=C\c2ccccc2)/CC1 | i | 23% | i | 4% | i | -13%
COc1ccc(-c2cc(=O)c3ccccc3o2)cc1 | i | 24% | i | u | i | -65%
CN=c1nc(-c2ccccc2)n(-c2ccccc2)s1 | i | 50% | i | -17% | i | -7%
Cc1cc2nc(N3CCC(NC(C)c4nc(-c5ccccn5)no4)CC3)nc(C)c2cc1C (stereo not given) | x | x | x | x | i | x
Cc1cc(OC(C)C)nc(NCc2ccccc2)n1 | i | -19% | 12µM* | 10% | u | -30%
Cc1cc(/C=C(\C#N)c2nc3ccccc3[nH]2)c(C)n1C | 5.2µM* | 10% | u | -8% | u | -16%
COc1ccc(OCc2ccc(-c3nc(C#N)c(NCc4ccccc4)o3)o2)cc1 | i | -16% | i | u | i | -22%
CCC1CCCCN1C(=O)Cn1c(=O)n(CC2CCC(C(=O)NC)CC2)c(=O)c2sccc21 (stereo not given) | i | -5% | i | -12% | i | -1%
Cc1ccc(C)c(NC(=O)CSc2nc(C)cs2)c1 | i | 1% | i | 1% | i | 6%
COc1cc(=O)n2c(c1C(=O)N(C)Cc1nonc1C)CCN(CC1CC=CCC1)CC2 (stereo not given) | x | x | x | x | i | x
CC(=O)Nc1ccc2c(c1)C(=Nc1ccccc1)c1ccccc1-2 | i | 5% | i | -14% | i | -14%
O=C(Cc1ccccc1)NC(=S)Nc1cccc(C(F)(F)F)c1 | i | -29% | i | u | i | -72%
CCOC(=O)c1c(-c2ccc(C)cc2)csc1NC(=O)CCN1CC(C)OC(C)C1 (stereo not given) | u | -24% | u | u | i | 20µM*

Assay outcomes: PubChem BioAssay, National Center for Advancing Translational Sciences (NCATS)
